Compound activity (PubChem)
Mtb hypoxia rep: PubChem AID 1159583. M. tuberculosis hypoxia-regulated fluorescent reporter, fluorescence. fluorescence inhibition, % (concentration not given with the values). 300,000 tested, 0.1% active; in the data active = fluorescence inhibition mostly above about 23%, no sharp cut-off; inactive = mostly below about 17%
PfHsp40 rescue: rescue of yeast from PfHsp40 toxicity, primary screen, S. cerevisiae, ATP luminescence. growth rescue, % at 12.5 µM. S. cerevisiae expressing PfHsp40, growth rescue. AID 504582, 2011. 340,000 tested, 0.68% active; in the data active = growth rescue above about 28%, passing the limit was not always enough;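 also: yeast W303a lacking pdr1 and pdr3 grown in galactose medium; growth measured after three days at 30 °C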
MazF activator: activators of E. coli MazEF toxin-antitoxin RNase, primary screen, biochemical, fluorescence, uHTS; Endoribonuclease toxin MazF (Escherichia coli (strain K12)), P0AE70; FAM/BHQ RNA-DNA oligo cleavage fluorescence, 5 h; activation, % at 20 µM; 350,000 tested, 0.32% active; AID 504720, 2011; in the data active = activation above about 50%
Target sequence (P0AE70 whole entry, looked up): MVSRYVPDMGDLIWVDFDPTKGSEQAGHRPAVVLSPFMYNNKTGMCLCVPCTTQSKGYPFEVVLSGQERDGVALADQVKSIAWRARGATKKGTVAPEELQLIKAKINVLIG
Sa ugtP lethal: growth inhibition of ugtP-null S. aureus, primary screen, RN4220 ugtP deletion, OD600; 330,000 tested, 0.54% active; growth inhibition, % (concentration not given with the values); 16 h; in the data active = growth inhibition above about 68%;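 also: plate controls were untreated wells for no effect and antibiotic for full effect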
RN4220 kill: growth inhibition of S. aureus RN4220, primary screen, OD600 | 16 h | inhibition, % (test concentration not listed) | 330,000 tested, 0.33% active | AID 1259311, 2017; in the data active = inhibition above about 85%;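 also: plate controls were untreated cells for no effect and reference antibiotic for full effect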
TcdB GH inh: TcdB glycohydrolase inhibitors, primary screen, biochemical, single point, plate reader. TcdB glycohydrolase enzymatic assay. inhibition, % at 9.99 µM. 350,000 tested, 0.24% active. AID 652162, 2013. Toxin B (Clostridioides difficile), P18177; in the data active = inhibition above about 10%
Numbers without * were called inactive; . = no result shown. The list is not random: actives were taken first. Their share in the collection is about 1.3%.

SMILES	Mtb hypoxia rep	PfHsp40 rescue	MazF activator	Sa ugtP lethal	RN4220 kill	TcdB GH inh
CCOC1c2c(ccc3ccc(=O)oc23)OC(C)(C)C1O (configuration not stated)	9	.	.	-11	3	.
O=C(Cn1sc2ccccc2c1=O)Nc1ccccc1	.	.	-27	.	.	1
COc1cc(OC)nc(NN=C(c2ccccc2)c2ccncc2)n1	13	.	.	0	7	.
O=C(Nc1nc(-c2cccs2)c(C(=O)C(F)(F)F)s1)c1ccco1	8	0	7	57	49	1
CCc1ccc([C@@H]2CC=C(C(=O)O)[C@H](c3ccc(Cl)cc3)N2S(=O)(=O)c2ccc(C)cc2)cc1	.	281*	-4	.	.	0
O=C(CN1CCCCCC1)NN=Cc1cccc(Cl)c1Cl	-7	.	.	-2	-4	.
COc1ccc(N2C(=O)c3cccc4c(N(C)CCO)ccc(c34)C2=O)cc1	2	-1	155*	3	3	1
O=C(CSc1nc2ccccc2[nH]1)NN=C/C=C/c1ccccc1[N+](=O)[O-]	1	.	.	97*	98*	.
O=c1c2ccccc2nc2c3ccccc3c(NCCN3CCOCC3)nn12	-7	.	.	12	5	.
CC(C)(C)n1nc(Cc2cccc3ccccc23)c2c(N)ncnc21	4	552*	-2	-1	2	4
O=C(CS(=O)(=O)c1c[nH]c2ccccc12)Nc1ccc(F)cc1	.	-1	5	.	.	0
Nc1nc(Cn2nnc(-c3ccccc3F)n2)nc(N2CCOCC2)n1	.	40*	2	-1	-1	-2
N#Cc1ccc(C(=O)N/N=C/c2cn(CC(=O)O)c3ccccc23)c(F)c1	.	1	-3	.	.	12*
O=C(CSc1nnnn1-c1ccc(F)cc1)Nc1ccccc1F	3	0	5	8	-1	1
Nc1ccc(S(=O)(=O)Nc2nc3ccccc3o2)cc1	75*	0	6	16	-1	0
COc1ccc(NC(=S)N/N=C2\CC(C)(C)Oc3ccc(O)cc32)cc1	.	39*	-4	.	.	1
Cc1cccc(C=NNC(=O)c2sccc2-n2cccc2)c1	.	.	.	6	2	.
CC(=O)c1c(C)[nH]c(C(=O)OCC(=O)Nc2cc(S(=O)(=O)N3CCCC3)ccc2Cl)c1C	3	1	19	-8	5	.
Cc1ccc(S(=O)(=O)N2CCOCC2)cc1C(=O)OCC(=O)NC1CC1	33*	0	11	10	4	0
COc1cc(C2C3C(C)N(C)C(=O)N(C)C3N(C)C(=O)N2C)ccc1O (configuration not stated)	5	52*	3	2	2	.
O=C(NCc1ccccc1)c1ccc2nccnc2c1	12	31*	4	0	2	0
CC(=O)Oc1c(S(=O)(=O)c2ccccc2)c(C)nn1C(C)(C)C	9	0	6	0	5	.
COc1cc(CN(C)C(=O)C2CCN(S(=O)(=O)c3cccs3)CC2)ccc1OC(F)F	1	0	2	9	5	0
Cc1cccc(NC(=O)c2ccc(NCCc3ccccc3)c([N+](=O)[O-])c2)c1	3	-1	575*	2	2	-3
Cc1ccc(S(=O)(=O)NN=C2CCC(C(C)(C)C)CC2)cc1[N+](=O)[O-] (configuration not stated)	1	1	115*	-2	3	.
SMILES	Mtb hypoxia rep	PfHsp40 rescue	MazF activator	Sa ugtP lethal	RN4220 kill	TcdB GH inh
CNC(=O)Nc1cccc(-c2cc(-c3c(Cl)cccc3Cl)no2)c1	5	0	21	14	-8	-3
NC1=NCC(CC2CCCCC2)N1CCc1cc(C(F)(F)F)cc(C(F)(F)F)c1 (configuration not stated)	8	.	.	101*	101*	.
O=C(Nc1nnc(C(F)(F)F)s1)C1COc2ccccc2O1 (configuration not stated)	.	1	2	88*	91	.
Cc1ccc(C=C2C(Cl)=C(Cl)C(Cl)=C2Cl)cc1	15	.	-15	100*	97*	.
O=C(Nc1ccc(N2CCOCC2)c(Cl)c1)c1ccc(-n2cnnc2)cc1	12	-2	-6	2	4	0
O=[N+]([O-])c1ccc(C=NNc2ncc(-c3ccccc3)cn2)cc1	-11	.	.	3	3	.
O=[N+]([O-])c1ccccc1/C=C/C=Nn1c(-c2ccco2)n[nH]c1=S	4	.	.	4	4	.
CCCCC1(C)OC(=O)C(=Cc2c[nH]c3ccccc23)C(=O)O1 (configuration not stated)	9	-1	235*	3	2	0
NC(=O)c1ccc(-n2nnnc2SCC(=O)Nc2ccccc2F)cc1	5	0	98*	14	2	1
O=[N+]([O-])c1cc(Cl)cc(C=NNC(=S)Nc2ccc(S(=O)(=O)N3CCOCC3)cc2)c1O	20	.	.	-15	21	.
O=C(c1ccccc1)N1N=C(c2ccccc2)CC1(O)C(F)(F)F (configuration not stated)	11	1	6	-6	13	-4
C[C@@H]1CCCCO[C@H](CN(C)S(=O)(=O)c2cccs2)[C@@H](C)CN([C@H](C)CO)C(=O)c2cc(NS(=O)(=O)c3cn(C)cn3)ccc2O1	.	.	.	.	.	0
COc1ccc(NC(=O)Cn2cnc3sc(C)c(S(=O)(=O)N4CCOCC4)c3c2=O)c(OC)c1	1	-2	-2	0	1	15*
O=C(c1ccccc1F)n1c2c(c3ccccc31)CCCC2	1	-2	-15	93*	-12	2
CCc1cc(=S)n2c([nH]c3ccccc32)c1C#N	13	-1	7	76	74	.
O=C(O)c1cccc2c3c([nH]c12)CCCC3	0	128*	3	2	3	0
CCCC#Cc1cnc2c(c1)C(=O)N([C@H](C)CO)C[C@H](C)[C@H](CN(C)C(=O)Nc1cc(F)ccc1F)O2	.	.	.	.	.	1
CCCS(=O)(=O)c1c(S(=O)(=O)CCC)c2c(C)cccn2c1C(=O)N/N=C/c1cc(O)cc(O)c1	.	452*	6	.	.	2
CCCCOc1ccc(C(=O)Nc2ccc(S(=O)(=O)Nc3cc(C)on3)cc2)cc1OC	11	-1	56*	17	11	-1
Cc1ccc(NC(=S)NC(CO)C(O)c2ccc([N+](=O)[O-])cc2)cc1 (configuration not stated)	4	0	-5	2	2	1
C=CCn1c(SCc2c(C)noc2C)nc2sc3c(c2c1=O)CCCCC3	3	-1	-7	88*	4	.
CC(=NNC(=S)NCc1ccccc1)c1ccc(C)o1	-8	.	.	5	11	.
O=C(CC1CC1)N[C@H]1CC[C@@H](CCNS(=O)(=O)c2ccc(Cl)cc2)O[C@H]1CO	.	.	.	.	.	-1
COc1ccc(C(=O)NC(=S)NNC(=O)c2ccccc2O)cc1	11	-2	7	9	34	0
CCC(C)Sc1ccc(C2C3C(=O)N(C)C(=O)C3[C@]3(C(=O)OC)CCCCN23)cc1 (some centres not stated)	15	.	.	-24	5	.
O=C(O)c1cccc2nc3ccccc3nc12	.	48*	-1	5	25	2
CCCCCCCCCCCCCCCCn1cc[n+](C)c1	12	3	-34	99*	101*	3
Cc1cccc(OCC(=O)NN=C/C=C/c2ccco2)c1	8	.	.	5	3	.
